Drawing on PubChem BioAssay AID493233 (Broad Institute, 2011), this text covers outcome for two compounds.

This assay deals with Protein RecA (Mycobacterium tuberculosis (strain ATCC 25618 / H37Rv)) (UniProt P9WHJ3). The assay can be described thus: RecA inhibition, Mycobacterium tuberculosis, GFP plate reader MOA with DTT, confirmatory (AID 493233).

Results with a measured potency or affinity are listed apart. Calls of active or inactive are those of the source. How the calls were made is not given here.

Chain of Protein RecA (Mycobacterium tuberculosis (strain ATCC 25618 / H37Rv)) (P9WHJ3 whole entry, looked up): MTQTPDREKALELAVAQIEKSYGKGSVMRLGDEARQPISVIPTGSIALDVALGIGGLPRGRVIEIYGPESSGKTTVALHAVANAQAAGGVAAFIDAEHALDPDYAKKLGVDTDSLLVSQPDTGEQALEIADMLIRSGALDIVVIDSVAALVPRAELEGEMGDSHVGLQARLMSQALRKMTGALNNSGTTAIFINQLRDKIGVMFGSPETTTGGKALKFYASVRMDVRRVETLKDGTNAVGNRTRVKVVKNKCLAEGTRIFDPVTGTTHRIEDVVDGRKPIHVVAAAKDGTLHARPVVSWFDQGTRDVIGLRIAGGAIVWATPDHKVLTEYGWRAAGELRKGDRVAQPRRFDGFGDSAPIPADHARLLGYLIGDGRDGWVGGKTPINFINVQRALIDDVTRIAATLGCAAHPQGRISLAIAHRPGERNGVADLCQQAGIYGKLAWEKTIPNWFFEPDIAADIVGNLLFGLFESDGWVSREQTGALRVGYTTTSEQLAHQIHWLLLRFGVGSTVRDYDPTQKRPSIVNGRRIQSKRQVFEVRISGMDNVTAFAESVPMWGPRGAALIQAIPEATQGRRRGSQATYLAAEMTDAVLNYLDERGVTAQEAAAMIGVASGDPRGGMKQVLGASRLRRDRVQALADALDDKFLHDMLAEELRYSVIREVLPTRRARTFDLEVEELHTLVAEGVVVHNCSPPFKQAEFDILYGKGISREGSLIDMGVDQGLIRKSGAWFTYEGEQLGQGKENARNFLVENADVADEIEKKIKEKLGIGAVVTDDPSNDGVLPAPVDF

Turning to `Nc1cn(-c2ccccc2)nc1-c1ccc(F)cc1`, the result was inactive.
On to `C/C(=N\NC(=O)c1ccncc1)c1cc2ccccc2oc1=O`, for which the call was inactive.
